ChEMBL document CHEMBL3988442, “University of Dundee, Small-Polar-MMV Screening Library” (2021)
For some of these results: Measured potencies and affinities stand elsewhere.

Experiments:
Parameters in all cases: scale not given: direction of the effect not stated beside the values
[1] = target: Protein translocase subunit SecA (Escherichia coli (strain K12)) (UniProt P10408); experiment: Assay to Identify E. coli SecA ATPase Inhibitors; type: functional; details: 30 µM
[2] = target: T1, Ubiquitin-activating enzyme e1, putative (Leishmania donovani (strain BPK282A1)) (UniProt E9BSI1); experiment: Leishmania donovani Ubiquitin Activating Enzyme (LdE1); type: functional; details: 30 µM
T1 sequence (whole entry): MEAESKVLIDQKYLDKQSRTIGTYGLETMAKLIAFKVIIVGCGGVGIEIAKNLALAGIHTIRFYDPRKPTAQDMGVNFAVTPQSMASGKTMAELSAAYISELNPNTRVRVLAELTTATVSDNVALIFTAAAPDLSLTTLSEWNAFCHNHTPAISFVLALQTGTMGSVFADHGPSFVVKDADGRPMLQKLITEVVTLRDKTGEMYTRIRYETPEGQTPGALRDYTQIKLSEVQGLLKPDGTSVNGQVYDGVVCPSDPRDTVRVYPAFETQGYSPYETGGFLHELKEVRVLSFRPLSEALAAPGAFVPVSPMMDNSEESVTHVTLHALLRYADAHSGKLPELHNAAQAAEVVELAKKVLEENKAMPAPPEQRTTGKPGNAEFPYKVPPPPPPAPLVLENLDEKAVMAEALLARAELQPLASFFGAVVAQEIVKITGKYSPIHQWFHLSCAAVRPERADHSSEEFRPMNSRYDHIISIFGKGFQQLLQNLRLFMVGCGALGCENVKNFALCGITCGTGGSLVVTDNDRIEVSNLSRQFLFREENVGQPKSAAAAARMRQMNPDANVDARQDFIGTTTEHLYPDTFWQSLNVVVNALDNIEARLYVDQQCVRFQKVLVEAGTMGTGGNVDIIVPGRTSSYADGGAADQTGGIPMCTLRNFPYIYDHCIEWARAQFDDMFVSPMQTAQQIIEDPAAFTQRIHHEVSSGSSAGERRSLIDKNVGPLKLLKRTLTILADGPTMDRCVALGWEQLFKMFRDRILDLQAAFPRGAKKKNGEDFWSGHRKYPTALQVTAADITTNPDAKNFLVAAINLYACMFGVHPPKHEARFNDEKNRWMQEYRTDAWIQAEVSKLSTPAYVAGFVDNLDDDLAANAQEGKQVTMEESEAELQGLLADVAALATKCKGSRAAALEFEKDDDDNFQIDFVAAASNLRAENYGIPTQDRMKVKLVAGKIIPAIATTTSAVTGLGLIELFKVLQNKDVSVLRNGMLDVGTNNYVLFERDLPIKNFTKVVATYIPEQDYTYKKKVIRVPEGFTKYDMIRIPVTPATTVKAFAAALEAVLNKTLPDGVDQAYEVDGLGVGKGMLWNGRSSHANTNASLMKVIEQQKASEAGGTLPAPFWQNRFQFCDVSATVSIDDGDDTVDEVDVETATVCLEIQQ

[3] = target: AMP-activated protein kinase, AMPK (Homo sapiens) (UniProt P54646+O43741+P54619+Q9UGJ0+Q9Y478+Q13131+Q9UGI9); experiment: AMP-dependent Kinase enzyme assay. An in vitro enzyme assay that detects ADP turnover that is directly proportional to AMPK activity. This uses naive AMPK that is activated during the assay with MK-8722; type: functional; details: 30 µM
[4] = target: Sialic acid-binding Ig-like lectin 9 (Homo sapiens) (UniProt Q9Y336); experiment: Hs-Siglec9 ALPHAscreen SOP 20170721; details: 10 µM
Trypanosoma cruzi = experiment: Trypanosoma cruzi phosphomannomutase and mannose-1-phosphate guanylyltransferase assay; type: functional; details: 10 µM
[5] = target: T2, Arginase-2, mitochondrial (Homo sapiens) (UniProt P78540); experiment: in vitro enzyme assay to detect the production of urea directly proportional to the activity of Arginase II; type: functional; details: 33.3 µM; further: in the data most compounds retested in dose-response had high values
T2 sequence (whole entry): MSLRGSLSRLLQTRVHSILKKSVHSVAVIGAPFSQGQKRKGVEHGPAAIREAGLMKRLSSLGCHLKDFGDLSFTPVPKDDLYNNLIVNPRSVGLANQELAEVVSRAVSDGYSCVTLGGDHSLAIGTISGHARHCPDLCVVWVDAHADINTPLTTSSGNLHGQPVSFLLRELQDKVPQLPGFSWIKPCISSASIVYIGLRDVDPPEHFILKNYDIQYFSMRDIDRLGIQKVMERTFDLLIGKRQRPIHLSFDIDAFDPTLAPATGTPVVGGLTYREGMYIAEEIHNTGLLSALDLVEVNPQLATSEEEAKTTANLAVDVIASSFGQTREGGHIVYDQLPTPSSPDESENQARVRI

[6] = target: T3, Proteasome subunit beta (Trypanosoma cruzi) (UniProt O96673); experiment: Trypanosoma cruzi proteasome chymotrypsin-like activity (TcProtChymo) assay.; further: in the data most compounds retested in dose-response had high values; type: functional; details: 9.37 µM
T3 sequence (whole entry): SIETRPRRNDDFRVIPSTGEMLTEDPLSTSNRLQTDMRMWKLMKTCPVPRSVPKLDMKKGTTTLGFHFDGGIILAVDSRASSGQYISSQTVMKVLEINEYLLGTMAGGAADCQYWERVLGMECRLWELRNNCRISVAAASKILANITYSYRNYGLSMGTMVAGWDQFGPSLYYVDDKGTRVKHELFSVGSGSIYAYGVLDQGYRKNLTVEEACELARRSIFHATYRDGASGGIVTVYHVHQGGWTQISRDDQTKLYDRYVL

Homo sapiens = species on record: Homo sapiens; experiment: To identify inhibition of the IFN signalling (Jak-Stat) pathway via expression of an eGFP reporter gene under the control of an IFN-stimulated response element (ISRE) containing MxA promoter.; type: functional; details: 30 µM
[7] = target: T4, Tyrosyl-tRNA synthetase, putative (Trypanosoma cruzi (strain CL Brener)) (UniProt Q4DSP6); experiment: Trypanosoma cruzi tyrosyl tRNA synthetase (TcYRS) _High Tyrosine SOP; type: functional; details: 30 µM; further: in the data most compounds retested in dose-response had high values
T4 sequence (whole entry): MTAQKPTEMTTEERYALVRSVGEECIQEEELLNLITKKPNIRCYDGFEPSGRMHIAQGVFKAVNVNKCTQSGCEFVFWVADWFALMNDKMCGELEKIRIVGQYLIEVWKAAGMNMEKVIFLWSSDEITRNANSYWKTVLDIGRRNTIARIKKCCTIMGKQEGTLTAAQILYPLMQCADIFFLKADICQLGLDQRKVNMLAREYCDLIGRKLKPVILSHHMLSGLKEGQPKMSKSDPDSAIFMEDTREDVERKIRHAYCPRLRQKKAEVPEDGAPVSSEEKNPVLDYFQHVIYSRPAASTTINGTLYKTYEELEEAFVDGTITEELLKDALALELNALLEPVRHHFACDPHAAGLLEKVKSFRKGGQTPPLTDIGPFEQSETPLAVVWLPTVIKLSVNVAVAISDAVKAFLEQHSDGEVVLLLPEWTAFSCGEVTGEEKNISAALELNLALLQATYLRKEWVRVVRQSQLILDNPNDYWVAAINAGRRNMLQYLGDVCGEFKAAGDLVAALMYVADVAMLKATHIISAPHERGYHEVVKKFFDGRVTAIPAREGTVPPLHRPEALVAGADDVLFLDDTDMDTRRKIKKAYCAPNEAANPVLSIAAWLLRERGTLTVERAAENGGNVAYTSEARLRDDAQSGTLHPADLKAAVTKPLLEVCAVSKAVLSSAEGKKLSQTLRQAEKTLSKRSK

[8] = target: T4, Tyrosyl-tRNA synthetase, putative (Trypanosoma cruzi (strain CL Brener)); experiment: Trypanosoma cruzi tyrosyl tRNA synthetase (TcYRS) SOP; type: functional; details: 30 µM
[9] = target: Chromo domain-containing protein 1 (Saccharomyces cerevisiae (strain ATCC 204508 / S288c) (Baker's yeast)) (UniProt P32657); experiment: ScCHD-1 Enzyme Inhibition Assay; type: functional; details: 30 µM; further: in the data most compounds retested in dose-response had high values
Chain of Chromo domain-containing protein 1 (Saccharomyces cerevisiae (strain ATCC 204508 / S288c) (Baker's yeast)) (P32657 whole entry, the tested form may be a part): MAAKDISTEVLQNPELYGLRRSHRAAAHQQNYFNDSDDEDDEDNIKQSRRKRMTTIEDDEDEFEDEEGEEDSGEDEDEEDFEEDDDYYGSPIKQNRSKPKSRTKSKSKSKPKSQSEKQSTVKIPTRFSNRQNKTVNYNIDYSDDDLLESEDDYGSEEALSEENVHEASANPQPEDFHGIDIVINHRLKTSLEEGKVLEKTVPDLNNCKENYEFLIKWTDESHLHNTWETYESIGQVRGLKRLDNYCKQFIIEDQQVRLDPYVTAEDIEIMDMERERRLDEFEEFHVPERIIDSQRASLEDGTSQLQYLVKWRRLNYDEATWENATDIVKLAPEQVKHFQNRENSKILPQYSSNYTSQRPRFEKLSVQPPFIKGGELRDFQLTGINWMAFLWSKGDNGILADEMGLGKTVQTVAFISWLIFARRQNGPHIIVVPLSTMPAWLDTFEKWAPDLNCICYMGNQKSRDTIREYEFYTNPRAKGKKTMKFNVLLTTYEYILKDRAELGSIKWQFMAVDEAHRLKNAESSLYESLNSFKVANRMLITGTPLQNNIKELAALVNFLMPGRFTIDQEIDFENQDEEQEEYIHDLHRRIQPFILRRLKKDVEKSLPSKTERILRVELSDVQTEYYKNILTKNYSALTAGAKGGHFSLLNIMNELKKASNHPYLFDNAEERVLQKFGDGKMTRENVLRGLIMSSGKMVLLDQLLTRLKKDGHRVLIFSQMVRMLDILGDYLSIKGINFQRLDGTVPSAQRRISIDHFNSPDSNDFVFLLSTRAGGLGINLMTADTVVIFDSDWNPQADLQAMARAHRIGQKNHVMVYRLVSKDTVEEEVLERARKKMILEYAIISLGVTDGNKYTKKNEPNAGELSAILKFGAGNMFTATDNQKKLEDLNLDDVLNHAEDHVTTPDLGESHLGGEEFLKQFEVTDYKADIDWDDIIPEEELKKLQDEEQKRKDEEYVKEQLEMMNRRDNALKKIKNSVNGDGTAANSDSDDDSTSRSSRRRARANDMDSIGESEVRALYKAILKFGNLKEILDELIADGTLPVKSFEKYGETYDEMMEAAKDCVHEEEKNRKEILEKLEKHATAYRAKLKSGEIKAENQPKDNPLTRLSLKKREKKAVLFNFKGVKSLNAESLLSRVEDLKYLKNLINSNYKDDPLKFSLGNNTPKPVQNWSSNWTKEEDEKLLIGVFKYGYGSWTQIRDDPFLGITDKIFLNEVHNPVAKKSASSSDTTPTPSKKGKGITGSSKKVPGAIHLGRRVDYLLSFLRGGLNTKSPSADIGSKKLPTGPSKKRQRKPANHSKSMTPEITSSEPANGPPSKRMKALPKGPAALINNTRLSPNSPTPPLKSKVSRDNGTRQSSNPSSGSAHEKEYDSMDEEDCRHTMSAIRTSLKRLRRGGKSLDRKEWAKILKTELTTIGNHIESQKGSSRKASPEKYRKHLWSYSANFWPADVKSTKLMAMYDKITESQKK

Chain of Sialic acid-binding Ig-like lectin 9 (Homo sapiens) (Q9Y336 whole entry): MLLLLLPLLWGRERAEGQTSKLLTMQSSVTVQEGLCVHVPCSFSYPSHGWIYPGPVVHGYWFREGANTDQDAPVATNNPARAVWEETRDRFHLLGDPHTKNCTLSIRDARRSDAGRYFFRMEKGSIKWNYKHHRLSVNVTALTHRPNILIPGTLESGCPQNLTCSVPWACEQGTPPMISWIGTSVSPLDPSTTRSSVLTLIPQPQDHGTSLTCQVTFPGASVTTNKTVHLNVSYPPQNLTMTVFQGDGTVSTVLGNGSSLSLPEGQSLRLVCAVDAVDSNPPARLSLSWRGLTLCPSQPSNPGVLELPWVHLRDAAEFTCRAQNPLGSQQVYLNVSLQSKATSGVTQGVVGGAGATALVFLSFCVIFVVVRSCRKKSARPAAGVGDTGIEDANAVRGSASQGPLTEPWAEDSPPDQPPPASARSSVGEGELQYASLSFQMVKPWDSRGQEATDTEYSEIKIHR
Chain of Protein translocase subunit SecA (Escherichia coli (strain K12)) (P10408 whole entry): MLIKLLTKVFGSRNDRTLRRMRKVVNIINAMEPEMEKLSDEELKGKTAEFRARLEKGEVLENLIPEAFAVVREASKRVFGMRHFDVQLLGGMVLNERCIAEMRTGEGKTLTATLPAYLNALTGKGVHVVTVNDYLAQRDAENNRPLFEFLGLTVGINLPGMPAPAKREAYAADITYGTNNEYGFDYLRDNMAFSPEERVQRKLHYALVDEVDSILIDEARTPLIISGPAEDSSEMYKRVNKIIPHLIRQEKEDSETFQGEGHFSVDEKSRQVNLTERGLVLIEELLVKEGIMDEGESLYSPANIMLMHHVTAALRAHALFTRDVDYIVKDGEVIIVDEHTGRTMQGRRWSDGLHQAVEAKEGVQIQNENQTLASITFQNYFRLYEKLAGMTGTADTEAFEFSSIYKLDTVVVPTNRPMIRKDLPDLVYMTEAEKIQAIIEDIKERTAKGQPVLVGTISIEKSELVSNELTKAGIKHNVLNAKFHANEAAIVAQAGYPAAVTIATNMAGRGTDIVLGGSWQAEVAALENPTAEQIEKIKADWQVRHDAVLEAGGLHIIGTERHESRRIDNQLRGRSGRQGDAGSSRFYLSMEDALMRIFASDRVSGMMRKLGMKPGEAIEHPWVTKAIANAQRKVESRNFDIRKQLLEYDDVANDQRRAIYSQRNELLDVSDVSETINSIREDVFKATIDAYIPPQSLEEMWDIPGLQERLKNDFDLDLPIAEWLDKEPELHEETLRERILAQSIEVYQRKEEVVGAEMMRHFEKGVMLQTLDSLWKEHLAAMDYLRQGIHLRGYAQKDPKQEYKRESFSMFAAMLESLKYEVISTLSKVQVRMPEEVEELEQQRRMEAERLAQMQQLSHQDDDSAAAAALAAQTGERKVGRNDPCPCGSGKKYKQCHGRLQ

| Structure (SMILES) | Percent Effect [1] | Percent Effect [2] | Percent Effect [3] | Percent Effect [4] | Percent Effect (Trypanosoma cruzi) | Percent Effect [5] | Percent Effect [6] | Percent Effect (Homo sapiens) | Percent Effect [7] | Percent Effect [8] | Percent Effect [9] |
| --- | --- | --- | --- | --- | --- | --- | --- | --- | --- | --- | --- |
| CCC1=N[C@@]2(CC[C@@H]3CN(CC(=O)N(C)C)C[C@@H]32)C(=O)N1CC1CC1 | -0.889% | 6.67% | 3.24% | -0.307% | -6.88% | -12.2% | 17.2% | 4.45% | 0% | 10.3% | -7.25% |
| O=C(NCCNC(=O)N1CCC(c2ccccc2)C1)C1CC1 (stereo unspecified) | -2.18% | 18.9% | -5.02% | 22% | 4.44% | 2.38% | 15.5% | 8.1% | 2.65% | 14.6% | -0.679% |
| CCc1nc(CCNC(=O)Nc2ccc(C(=O)NC)cc2C)cs1 | -9.57% | 0% | -0.875% | 3.65% | -3.8% | -3.65% | 4.18% | 40.4% | -2.73% | -1.24% | -1.65% |
| NC(=O)C(CNC(=O)Cc1ccc(F)cc1)Cc1ccc(F)cc1 (stereo unspecified) | -4.48% | 2.63% | -46.9% | -3.44% | -4.19% | 0% | 11.4% | 19.6% | 0% | 0% | -3.68% |
| COc1ccccc1N1CCC(CNCc2cccc(O)c2)C1 (stereo unspecified) | -2.9% | -5.41% | 15.1% | 11% | 1.6% | -4.81% | 4.14% | 20.2% | 0.493% | 6.17% | -6.34% |
| Cc1noc(C)c1-c1cncc(C2CCCN2Cc2ccncc2)n1 (stereo unspecified) | 1.38% | 1.35% | 12% | 8.81% | 0.79% | 0.696% | 6.08% | 32.8% | 2.15% | 1.3% | -9.13% |
| Cn1cc(-c2ncnc3c2CCN(C(=O)N2CCOCC2)CC3)cn1 | -2.9% | 0% | -3.79% | 15.2% | 3.03% | 1.24% | 9.53% | -0.161% | 1.07% | 8.64% | -11.6% |
| Cn1cc(Br)c(=O)c(NS(=O)(=O)c2ccc(F)cc2)c1 | -0.436% | 2.7% | -1.93% | 10.6% | 5.41% | -0.476% | 10.5% | 2.64% | 2.65% | 12.2% | -2.91% |
| COc1cccc(COCC(=O)N2CCC(CC(N)=O)CC2)c1 | -3.54% | 7.89% | -1.04% | -0.0672% | -6.77% | 5.75% | 0.334% | 23.7% | 5.39% | 12.2% | -3.41% |
| Cc1cnn(CC2CN(Cc3nccn3C)CCO2)c1 (stereo unspecified) | -2.86% | 5.41% | -4.03% | 2.01% | -1.95% | 3.14% | 1.44% | 8.74% | 6.93% | 11% | -1.23% |
| Cc1ccoc1C(=O)N1CCO[C@H]2[C@H](OCC3CCOCC3)CC[C@@H]21 | -3.5% | 5.33% | -1.93% | 2.92% | 5.02% | -48.9% | -0.513% | -9.79% | 2.08% | -5% | -3.9% |
